Bioassay records as filed in PubChem BioAssay.
Only some compounds are listed: those with a hit (about 3.2% of all), similar ones and a draw of the others.
Mtb FBA inh – inhibitors of M. tuberculosis fructose-bisphosphate aldolase; P9WQA3; purified M. tuberculosis FBA, fluorescence read-out; inhibition, % at 1 µM; 360,000 compounds, 2.3% hits; AID 588726;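 also: 0% = vehicle and 100% = reference inhibitor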
Target sequence (P9WQA3 whole entry, looked up): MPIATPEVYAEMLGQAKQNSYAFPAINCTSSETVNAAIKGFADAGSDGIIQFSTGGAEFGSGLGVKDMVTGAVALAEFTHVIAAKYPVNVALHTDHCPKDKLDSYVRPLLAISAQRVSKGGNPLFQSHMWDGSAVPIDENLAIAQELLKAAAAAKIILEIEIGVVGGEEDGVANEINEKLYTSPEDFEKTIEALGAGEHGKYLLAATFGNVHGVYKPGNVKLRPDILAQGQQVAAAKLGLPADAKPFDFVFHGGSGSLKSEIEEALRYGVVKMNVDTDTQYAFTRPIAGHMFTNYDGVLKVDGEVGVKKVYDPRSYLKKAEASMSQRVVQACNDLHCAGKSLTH
Mtb UGM inh – blocks M. tuberculosis UGM enzyme; P9WIQ1; purified UGM, fluorescence polarization probe displacement; inhibition, % at 10 µM; 320,000 compounds, 0.06% hits; in the data active = inhibition above about 10%, passing the limit was not always enough
GDH-TPI counter-1 – inhibits GDH-TPI coupling enzymes, artifact for Mtb FBA screen. inhibition, % at 4.8 µM. 360,000 compounds, 1.2% hits. AID 588335. GDH-TPI coupled enzyme counterscreen, NADH absorbance; in the data active = inhibition above about 30%;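 also: 0% = DMSO wells and 100% = wells lacking the enzyme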
PriA SSB inh – blocks PriA binding to SSB C-terminal tail; AlphaScreen SSBct-PriA binding, biotinylated peptide; inhibition, % at 33 µM; 430,000 compounds, 0.6% hits; in the data active = inhibition mostly above about 37%, no sharp cut-off; inactive = mostly below about 20%;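 also: plate controls were negative control peptide for no effect and reference peptide for full effect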
Mtb betalactam – beta-lactam sensitization of Mtb H37Rv. M. tuberculosis H37Rv growth with meropenem, percent inhibition. inhibition, % at 25 µM. 330,000 compounds, 0.27% hits. AID 434955; call rule not given here;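 also: growth measured after seven days incubation then overnight dye step; 0% = bacteria only wells and 100% = bacteria with antibiotic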
Rv3671c inh – inhibits the M. tuberculosis serine protease Rv3671c | P9WHR9 | inhibition, % at 5.96 µM | 320,000 compounds, 0.048% hits | AID 2606; in the data active = inhibition above about 38%;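 also: extracellular domain of Rv3671c used as enzyme; 0% = enzyme with DMSO and 100% = no enzyme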
Mtb FBA confirm – confirmation of M. tuberculosis fructose-bisphosphate aldolase inhibitors; shares compounds with Mtb FBA inh; purified M. tuberculosis FBA, fluorescence read-out; inhibition, % at 1 µM; AID 651616; 5,600 compounds, 78% hits;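 also: 0% = vehicle wells and 100% = reference inhibitor wells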
GDH-TPI counter-2 – GDH-TPI inhibition counter-screen for FBA inhibitors; AID 652141; inhibition, % at 1 µM; GDH-TPI coupled enzyme counterscreen, fluorescence; 5,600 compounds, 81% hits; shares compounds with Mtb FBA inh; in the data active = inhibition above about 10%
Numbers without * were called inactive; . = no result given; + = active, no number. Rule as the data show it, unless noted: active = inhibition above about 27%; inactive = the rest.

SMILES | Mtb FBA inh | Mtb UGM inh | GDH-TPI counter-1 | PriA SSB inh | Mtb betalactam | Rv3671c inh | Mtb FBA confirm | GDH-TPI counter-2
C[C@H](N)C12CC3CC(CC(C3)C1)C2 | . | . | . | -19 | . | . | . | .
Oc1cccc(NC(=S)Nc2ccc(SC(F)F)cc2)c1 | 3 | -3 | 11 | 12 | 58 | 1 | . | .
O=C1c2cccc3cccc(c23)C(=O)N1CC1CCCO1 (stereo not drawn) | 31* | -3 | 10 | 1 | 2 | -3 | 52* | 28*
COc1ccc(-c2ccc3nnc(SCC(=O)N4CCCC4)n3n2)cc1 | 27* | 1 | 3 | 5 | -1 | 0 | 189* | 160*
CCCOc1ccc(C(=O)NCc2cccnc2)cc1 | 2 | 0 | 5 | -17 | -8 | 3 | . | .
c1nc2c([nH]1)CCCC2 | . | . | . | -3 | . | . | . | .
COc1ccc2oc(C(=O)OCC(=O)N(C)C3CCCCC3)c(C)c2c1 | 38* | 1 | 6 | 0 | 7 | 5 | 2 | -6
CC(=O)Nc1cncc(-c2cccc(C(=O)N3CCOCC3)c2)n1 | 4 | . | 6 | . | . | . | . | .
CC(=O)c1ccccc1Oc1cc(NN2CCCCC2)c([N+](=O)[O-])cc1[N+](=O)[O-] | -3 | -1 | 22 | 20 | -9 | 5 | . | .
COc1ccccc1Cc1c(-c2ccc(OC)c(OC)c2)nc2ccc(C)cn12 | 45* | . | . | . | . | . | 119* | 94*
CC(C)CCNc1nc2c(cc1C#N)COC(C)(C)C2 | 64* | -1 | 3 | -9 | -3 | 1 | 192* | 159*
O=c1[nH]c2ccccc2nc1Cc1ccc(Cl)cc1 | 1 | 1 | 8 | 4 | -4 | -5 | . | .
O=C(O)CN(c1ccc2c(c1)OCCO2)S(=O)(=O)c1ccccc1 | 17 | -1 | 3 | -16 | 1 | -3 | . | .
Cc1cc(=O)oc2cc(NC(=O)c3ccccc3Cl)ccc12 | 96* | 0 | 22 | -17 | 25 | -5 | 0 | 0
CSCCC(NC(=O)c1ccccc1)C(=O)O (stereo not drawn) | 42* | 5 | 6 | -4 | 2 | 0 | . | +
CSc1nc2ncc3c(n2n1)CC1c2ccccc2CCN1C3=O (stereo not drawn) | 53* | 1 | 10 | 5 | -11 | -9 | 76* | 58*
CCS(=O)(=O)Nc1ccc(C2=NN(S(C)(=O)=O)C(c3cccs3)C2)cc1 (stereo not drawn) | 93* | -3 | 0 | 6 | -1 | -4 | 57* | 45*
COc1ccc(-c2cnc(C(N)=O)c(=O)[nH]2)cc1 | 65* | . | 14 | . | . | . | 71* | 60*
COc1ccc(Nc2c(C#N)cnc3c(OC)cccc23)cc1 | . | . | . | -4 | . | . | . | .
COc1ccc2nc(-c3ccc(F)cc3)sc2c1 | 98* | -1 | 9 | -15 | 40 | -7 | + | +
COc1cccc(OCC(=O)NNC(=O)c2ccc3ccccc3c2O)c1 | 29* | . | 12 | 0 | . | . | + | +
CN(C)Cc1c(C(=O)NN=Cc2ccccc2OCc2ccc(F)cc2)nnn1-c1nonc1N | . | . | . | -4 | . | . | . | .
O=c1[nH]c(=S)c2c(n1Cc1ccc(Cl)cc1)CCC2 | . | . | . | -10 | . | . | . | .
O=C(Cn1c(=O)oc2ccccc21)N1CCN(c2ccc(N3CCOCC3)nn2)CC1 | 28* | -1 | 14 | -16 | 8 | -3 | 132* | 80*
CC(C)(C)c1ccc(C2=CC(c3ccccc3)n3ncnc3N2)cc1 (stereo not drawn) | 25 | 1 | 4 | -5 | 59 | -7 | . | .
SMILES | Mtb FBA inh | Mtb UGM inh | GDH-TPI counter-1 | PriA SSB inh | Mtb betalactam | Rv3671c inh | Mtb FBA confirm | GDH-TPI counter-2
O=C(c1cc2c(=O)n3ccccc3nc2s1)N1CCOCC1 | 79* | 1 | 25 | -5 | -7 | -2 | + | +
CCCOC(=O)c1ccc(Oc2coc3c(CN(CC)CC)c(O)ccc3c2=O)cc1 | 55* | 0 | 22 | -30 | -7 | -4 | 16 | 12*
Cc1c(CC(=O)O)c(=O)oc2c(C)c(OCc3c(F)cccc3Cl)ccc12 | 44* | 0 | 12 | -16 | -2 | . | 76* | 67*
CNC(=S)Nc1ccc(-c2nc3ccc(C)cc3s2)cc1 | 93* | 3 | 20 | -13 | 73 | 1 | 45* | 32*
Cc1oc(-c2cccs2)nc1CSCC(=O)N1CCC2(CC1)OCCO2 | 28* | 2 | -6 | -3 | -11 | 2 | 164* | 144*
Cc1cc(NC(=O)C(=O)NCC2CCN(C(=O)Nc3ccc(F)cc3)CC2)ccc1N1CCCC1=O | . | . | . | -5 | . | . | . | .
C(=Nn1cnnc1)c1cn(-c2cccs2)nc1-c1ccccc1 | . | . | . | 10 | . | . | . | .
Cc1c(O)ccc2c(CN3CCN(CCO)CC3)cc(=O)oc12 | 74* | 1 | 14 | 9 | 1 | -9 | 69* | 63*
Cc1nc2ccc(NC(=O)Cc3ccc(F)cc3)cc2c(=O)n1-c1ccccc1 | . | . | . | 5 | . | . | . | .
Cc1ccc2nc3c(cc(C(=O)NCC4CCCO4)c(=N)n3CCCn3ccnc3)c(=O)n2c1 (stereo not drawn) | . | . | . | -1 | . | . | . | .
CC(C)(C)c1ccc(S(=O)(=O)NCc2ccc(C(=O)NCc3ccco3)cc2)cc1 | . | . | . | -4 | . | . | . | .
O=C(Nc1nccs1)OCC(F)(F)F | . | . | . | -12 | . | . | . | .
CCOc1c2ccc(C(=O)NCCc3cccs3)cc2nn1CC | 58* | -1 | 11 | -20 | 3 | 1 | 28* | 18*
COc1ccc(-c2cc(C(F)F)nc(-n3nc(C)cc3C)n2)cc1 | 52* | 2 | 9 | 0 | . | 2 | 63* | 44*
CCCCCCCCCCCCCCSCc1ccc(O)c2ncccc12 | . | . | . | 57 | . | . | . | .
O=c1c2ccccc2[nH]c2ccc(O)cc12 | 28* | 3 | -6 | -3 | 2 | 5 | + | +
COc1ccc(-c2c(C)oc3c(CN4CCN(CCO)CC4)c(O)ccc3c2=O)cc1OC | 31* | -5 | 12 | -2 | -19 | 3 | 64* | 58*
O=c1cc(-c2ccccc2)nc2n1Cc1ccccc1-2 | -3 | -4 | 0 | -14 | 60 | 1 | . | .
CC(C)Oc1ccc2c3c(c(=O)oc2c1)CCC3 | 76* | 2 | 19 | -35 | -10 | -7 | 86* | 72*
CCOC(=O)c1c(-c2ccccc2)[nH]c2ccc(O)cc12 | 40* | 2 | 19 | -1 | 3 | 3 | 55* | 49*
Cc1nc(-c2ccccc2)sc1CNS(=O)(=O)c1cccnc1 | . | . | . | -4 | . | . | . | .
